Measurements as given in PubChem BioAssay (Tox21).
Inconclusive results are not listed. A call without a number means that no potency is given here. The source made the active and inactive calls. Calls come from the whole dose curve; as a rule, active = well fitted cell-killing curve with a large enough effect in the repeat runs; inconclusive = weak or mixed curves; inactive = flat fitted curve, though single readings scatter.

test: qHTS RealTime-Glo MT Cell Viability Assay in HepG2 cells - 24 hour (AID 1224867); conditions: RealTime-Glo luminescence; series mostly up to 76.8 µM; note: nearly all actives have a fitted effect of over 50% in size
Description: U.S. Tox21 Program National Center for Advancing Translational Sciences [NCATS] NIH Chemical Genomics Center [NCGC] U.S. Environmental Protection Agency [EPA] National Institutes of Environmental Health Sciences [NIEHS] National Toxicology Program [NTP] U.S. Food and Drug Administration [FDA] Tox21 Assay Overview: Measure of cell viability is critical in the cell-base assay. Analysis of cell viability is necessary for the characterization of cell responses to cytotoxic drugs and environmental stress. A RealTime-Glo MT Cell Viability Assay to monitor cell viability in real time of continues cell culture during 40 hours of compound treatment was used to screen Tox21 10K library compounds in HepG2 cells. The RealTime-Glo MT Cell Viability Assay is a nonlytic, homogeneous, bioluminescent method to measure cell viability in real time using a simple, plate-based method. The assay involves adding NanoLuc luciferase and a cell-permeant prosubstrate to cells in culture. Viable cells reduce the proprietary prosubstrate to generate a substrate for NanoLuc luciferase. This substrate diffuses from cells into the surrounding culture medium, where it is rapidly used by the NanoLuc Enzyme to produce a luminescent signal. The signal correlates with the number of viable cells, making the assay well suited for cytotoxicity studies.
Tox21 Assay Protocol Summary: The mixture of HepG2 cell suspension and reagents were dispensed at 600cells/6 ul/well in 1536-well tissue culture treated black solid bottom plates using a Multidrop dispenser. After the assay plates were incubated at a 37 C/5% CO2 incubator for 5 hours, 23 nL of compounds dissolved in DMSO, positive and negative controls was transferred to the assay plate by a pintool work station. The plates were incubated at 37 C for 40 hours. The luminescence intensity were measured at 0h, 8h, 16h, 24h, 32h and 40h time points using ViewLux plate reader during compound treatment.

SMILES | Potency
COc1c(Cl)ccc(Cl)c1C(=O)O | inactive
Clc1cccc(Cl)c1NC1=NCCN1 | inactive
CCCCCCCCO | inactive
Cc1cc(C)c(O)c(C)c1 | inactive
Cc1ccccc1Cl | inactive
CCCCC(CC)COC(=O)c1ccc(C(=O)OCC(CC)CCCC)cc1 (stereo not given) | inactive
CC(C)=CCC/C(C)=C/C=O | inactive
CCCCCCCCCCCC(=O)N(C)CC(=O)O | inactive
CC(=O)OCc1ccc2c(c1)OCO2 | inactive
CC(=O)c1nccs1 | inactive
OCCOCCOCCOCCOCCO | inactive
CC(O)CNCC(C)O (stereo not given) | inactive
O=C(Cl)c1ccc(C(=O)Cl)cc1 | inactive
Cc1cccc(C)c1[N+](=O)[O-] | inactive
C=C(C)CC(C)(C)C | inactive
Nc1cccc(C(F)(F)F)c1 | inactive
CC(=O)OCCC(C)C | inactive
Cc1ccc([N+](=O)[O-])cc1N | inactive
CCc1cccc(CC)c1N | inactive
O=[N+]([O-])c1cc(C(F)(F)F)ccc1Cl | inactive

SMILES | Potency
C=C(CC(=O)O)C(=O)O | inactive
Nc1nc(N)c2nc(-c3ccccc3)c(N)nc2n1 | inactive
Cc1ccccc1C=O | inactive
CC/C=C(\C(=O)N[C@@H]1C(=O)N2C(C(=O)OCOC(=O)C(C)(C)C)=C(COC(N)=O)CS[C@H]12)c1csc(N)n1 | inactive
COc1ccccc1[N+](=O)[O-] | inactive
O=C(O)Cc1c[nH]c2ccccc12 | inactive
CCCCCNCCCCC | inactive
CC(C)(C)NC[C@H](O)COc1nsnc1N1CCOCC1 | inactive
N[C@@H](Cc1cc(I)c(Oc2ccc(O)c(I)c2)c(I)c1)C(=O)O | inactive
COc1ccc2cc3[n+](cc2c1OC)CCc1cc2c(cc1-3)OCO2 | inactive
COCN(COC)c1nc(N(COC)COC)nc(N(COC)COC)n1 | inactive
CC1=CC(=O)CC(C)(C)C1 | inactive
Nc1cccc(N)n1 | inactive
COc1cc(NC(=O)CC(C)=O)c(OC)cc1Cl | inactive
Cc1nnc(NS(=O)(=O)c2ccc(N)cc2)s1 | inactive
CCN(CC)CCNC(=O)c1ccc(N)cc1 | inactive
CO[Si](CCCNCCN)(OC)OC | inactive
OCC(O)CS (stereo not given) | inactive
Cc1ccncc1 | inactive
Cc1ccc(C)c(S(=O)(=O)O)c1 | inactive
